Assay outcomes as filed in PubChem.
Compounds with a hit are over-represented: about 3.4% of the library has one in this group of screens.
MITF inh: inhibitors of human MITF | inhibition, % at 2.6 µM | O75030 | AlphaScreen MITF homodimerization, bead proximity signal | actives 0.91% (n = 650,000); in the data active = inhibition above about 50%
Target sequence (O75030 whole entry, looked up): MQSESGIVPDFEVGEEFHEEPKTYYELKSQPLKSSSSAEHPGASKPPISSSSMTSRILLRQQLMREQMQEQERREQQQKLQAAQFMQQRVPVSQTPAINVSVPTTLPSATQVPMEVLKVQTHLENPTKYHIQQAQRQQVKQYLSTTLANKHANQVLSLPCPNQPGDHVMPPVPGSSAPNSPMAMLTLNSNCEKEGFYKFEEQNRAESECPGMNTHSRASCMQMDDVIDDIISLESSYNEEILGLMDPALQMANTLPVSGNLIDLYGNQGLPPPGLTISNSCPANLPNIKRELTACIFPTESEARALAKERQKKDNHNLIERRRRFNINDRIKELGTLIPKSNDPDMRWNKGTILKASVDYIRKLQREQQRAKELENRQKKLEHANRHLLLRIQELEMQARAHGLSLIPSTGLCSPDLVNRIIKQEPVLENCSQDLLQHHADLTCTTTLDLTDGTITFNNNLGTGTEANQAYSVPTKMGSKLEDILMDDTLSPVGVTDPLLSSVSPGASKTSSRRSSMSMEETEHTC
FBW7 act: human FBW7 E3 ligase activation, primary screen | Q969H0 | AlphaScreen FBW7–phospho-cyclin E peptide binding, activator screen | normalized activity (activation), % at 26.1 µM | actives 0.13% (n = 650,000); in the data active = normalized activity above about 1.9%;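 note: purified mutant Fbw7 with reduced substrate affinity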
GPR151 ag: human GPR151 activation; activation, % at 11.2 µM; Q8TDV0; AID 1508602; PathHunter beta-arrestin GPR151 cells, luminescence; actives 1% (n = 650,000); in the data active = activation above about 4.9%
TEAD-YAP inh: TEAD-YAP interaction inhibition; inhibition, % at 9.12 µM; HEK-TIYL cells, TEAD-Gal4/YAP UAS-luciferase luminescence; actives 1.4% (n = 640,000); AID 1259422; in the data active = inhibition above about 32%
Hits are given with their value; 0 = inactive; ! = not active in a repeat.

SMILES	MITF inh	FBW7 act	GPR151 ag	TEAD-YAP inh
CN1C(=O)/C(=C/c2cccn2-c2ccc(N(C)C)cc2)C(=O)NC1=S	0	0	0	0
Cc1ccc(-c2cccc3cnc(NC4CCC(C(=O)N5CCCC5)CC4)nc23)cn1 (stereo unspecified)	0	0	0	45.4!
Fc1ccc(-n2ncc3c(Oc4ccc(Cl)cc4)ncnc32)cc1	0	0	0	42
COc1ccc2nc(-c3ccc(C)c(NS(=O)(=O)c4cc(C)c(C)cc4C)c3)cn2n1	0	0	0	0
Cc1nnc(-c2ccc(OCC(=O)N(C(C)C)C(C)C)cc2)o1	0	0	0	0
OC1CCN(c2ccc(Nc3nccc(-c4cc(F)cc(N5CCOCC5)c4)n3)cc2)CC1	0	0	0	47.7
CCOC(=O)c1c(C)oc2ccc(NS(=O)(=O)c3ccc(Br)cc3)cc12	0	0	0	0
CCN(CC)S(=O)(=O)c1ccc(NC(=O)/C(C#N)=C/c2ccc(OC(F)F)cc2)cc1	0	0	0	0
COc1ccc(OCC(=O)Nc2ccc(NC(=O)c3ccccc3)cc2)cc1	0	0	0	36
COc1ccc(C(=O)c2sc(Nc3ccccc3F)nc2N)cc1OC	0	0	0	0
COC(=O)[C@H](Cc1ccccc1)NC(=O)CCC1(Cc2ccco2)CCC(=O)N1 (stereo partly specified)	0	0	0	0
COC(=O)c1ccccc1C(=O)N1CCc2nnc(C(CC(C)C)NC(C)=O)n2CC1 (stereo unspecified)	0	0	0	0
Cc1cc(C)c(C#N)c(SCc2nc3cc([N+](=O)[O-])c([N+](=O)[O-])cc3[nH]2)n1	0	0	0	86.0
COC(=O)c1cccc(Nc2cc(C)nc3ccc(OC)cc23)c1	0	0	0	0
CCOCC(=O)Nc1ccc(-c2cn3c(C)csc3n2)cc1	0	0	0	51
NC(=O)c1c(NC(=O)c2ccc(Br)cc2F)sc2c1CCCC2	0	0	0	0
CCC(=O)Nc1c(C)nn(-c2ccc(C)c(C)c2)c1C	0	0	0	0
Cc1cc(=O)c(OCc2ccccc2F)cn1CC(=O)N1CCCC1	0	0	0	0
CCc1ccc(-n2c(=S)sc3c(=O)n(-c4ccccc4C)c(=S)[nH]c32)cc1	0	0	0	0
Cc1cccc(NC(=O)c2sc3nc(C)cc(C)c3c2N)n1	0	0	0	83.6
CCn1cnc2sc(C(=O)Nc3nc4ccc(Br)cc4s3)c(C)c2c1=O	0	0	0	40
CC(C)n1cnc2c(NCc3nc4ccccc4[nH]3)nc(Nc3cccc(N(C)C)c3)nc21	0	0	0	43
COc1ccc(-c2ccc3c(N)c(C(=O)NCc4ccco4)sc3n2)cc1	0	0	0	33
Cc1ccc(S(=O)(=O)N(Cc2ccco2)CC2CCCO2)cc1[N+](=O)[O-] (stereo unspecified)	0	0	0	0
CCN1/C(=C/c2cc[n+](C)cc2)C=Cc2cc(C)ccc21	0	0	0	81
SMILES	MITF inh	FBW7 act	GPR151 ag	TEAD-YAP inh
Cn1c(SCC(=O)OC2CCCCC2)nnc1-c1ccccc1	0	0	0	0
Cc1cccc(N=C2NC(=O)/C(=C\c3ccc(N(C)C)cc3)S2)c1	0	0	0	41.9
N#Cc1ccsc1NC(=O)/C=C/c1ccccc1Cl	0	0	0	64
COc1ccc(Cl)cc1NC(=O)c1c(NCc2cccc(OC)c2OC)sc2c1CCC2	0	0	0	0
CN(C)c1ccc(C(=O)Nc2cc(C(N)=O)c(Cl)cc2Cl)cc1	0	0	0	0
COc1ccc(OCc2cccc(C(=O)O)c2)cc1	0	0	0	93.5
NCC(=O)N1CC(C(=O)Nc2nc3ccc(-c4cn[nH]c4)cc3s2)C(c2ccccc2)C1 (stereo unspecified)	0	0	0	0
CN1/C(=C/c2cc[n+](C)cc2)Sc2ccccc21	0	0	0	0
O=C(Nc1cccc(C(F)(F)F)c1)NC1(C(F)(F)F)Oc2ccc(Cl)cc2O1 (stereo unspecified)	0	0	0	0
CC(=O)c1ccc(OCC(=O)Nc2nccs2)cc1	0	0	0	55
COc1ccc(/C(O)=C2/C(=O)C(=O)N(CCN(C)C)C2c2ccc(C)cc2)cc1 (stereo unspecified)	0	0	0	0
Cc1ccc(C)c(N(CC(=O)NCCSCc2cccc(Cl)c2)S(C)(=O)=O)c1	0	0	0	0
CCn1c(C)nc2cc(C(=O)N/N=C/c3ccc(O)c(O)c3O)ccc21	75.4	0	0	0
O=C(CCc1ccccc1)NCC1CCN(Cc2ccccn2)CC1	0	0	0	0
Cc1ccc(-c2cccc3cnc(NC4CCN(C(=O)N5CCCC5)C4)nc23)cn1 (stereo unspecified)	0	0	0	0
